Measurements taken from PubChem BioAssay (NCATS).
Several values for one entry are separate records, joined by “and”; a condition that tells them apart may be missing. Equal entries are not always repeated. Records with an inconclusive call do not appear. Activity calls are given as the source filed them. Calls come from the whole dose curve; as a rule, active = well fitted curve in the direction sought with a large enough effect; inconclusive = small, poorly fitted or top-dose-only effect, or another doubt; inactive = no such curve, though single readings can be large; an effect the other way counts as inactive or inconclusive.

Legend:
CRL-7250 = normal cell line; test: Cytotoxic Profiling of Annotated Libraries Using Quantitative High-Throughput Screening (AID 1296008); conditions: Five cell lines viability, CellTiter-Glo ATP luminescence, 48-72 h; max response: stronger effect = lower value; note: nearly all actives have a fitted effect of over 60% in size; note: potency is the fitted concentration of half-maximal effect; for max response: % is set by controls: 0 for no effect and ±100 for the full control effect
In short: (§1)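 Compounds were pin-transferred onto cells and incubated 48 or 72 hr at 37 degree Celsius, 95% humidity. CellTiter-Glo was added, plates sat 10 min at room temperature, then ATP-coupled luminescence was imaged as the viability read-out.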

HEK293 = test: as above; conditions: Five cell lines viability, CellTiter-Glo ATP luminescence, 48-72 h; max response: stronger effect = lower value
In short: as §1

HaCat [1] = test: as above; conditions: Five cell lines viability, CellTiter-Glo ATP luminescence, 48-72 h; max response: stronger effect = lower value
In short: as §1

HACAT [2] = test: qHTS assay to identify novel small-molecules to repurpose for Merkel cell carcinoma treatment (AID 1296009); conditions: MCC and control cell lines, CellTiter-Glo viability, 72 h; at 44.8 µM (top of the series) unless noted; note: nearly all actives have a fitted effect of over 60% in size
In short: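 Luminescence from CellTiter-Glo, read 10 min after addition at room temperature, reported viability following a 72 hr, 37 degree celsius treatment with NPC or MIPE compounds in titration; values normalized to plate controls.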

C33A = test: Primary qHTS to identify gynecologic anti-cancer compounds using libraries of approved drugs and bioactive compounds (AID 1345084); conditions: Gynecologic cancer cell panel viability, ATPlite luminescence, 48 h; series mostly up to 57.5 µM; note: nearly all actives have a fitted effect of over 55% in size; note: potency is the fitted concentration of half-maximal effect
In short: (§2)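 Measured: luminescence after ATPlite addition (15 min, RT). Exposure: 48 h, 37 C, 5% CO2.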

CAOV3 = test: as above; conditions: Gynecologic cancer cell panel viability, ATPlite luminescence, 48 h; series mostly up to 57.5 µM
In short: as §2

CASKI = test: as above; conditions: Gynecologic cancer cell panel viability, ATPlite luminescence, 48 h; series mostly up to 57.5 µM
In short: as §2

Es-2 = test: as above; conditions: Gynecologic cancer cell panel viability, ATPlite luminescence, 48 h; series mostly up to 57.5 µM
In short: as §2

OV90 = test: as above; conditions: Gynecologic cancer cell panel viability, ATPlite luminescence, 48 h; series mostly up to 57.5 µM
In short: as §2

HeLa = test: as above; conditions: Gynecologic cancer cell panel viability, ATPlite luminescence, 48 h; series mostly up to 57.5 µM
In short: as §2

Hek293T = test: as above; conditions: Gynecologic cancer cell panel viability, ATPlite luminescence, 48 h, control line for the selectivity index; series mostly up to 57.5 µM
In short: as §2

JEG-3 = test: as above; conditions: Gynecologic cancer cell panel viability, ATPlite luminescence, 48 h; series mostly up to 57.5 µM
In short: as §2

NIH3T3 = test: Cytotoxic Profiling of Annotated Libraries Using Quantitative High-Throughput Screening (AID 1296008); conditions: Five cell lines viability, CellTiter-Glo ATP luminescence, 48-72 h; max response: stronger effect = lower value; note: nearly all actives have a fitted effect of over 60% in size; note: potency is the fitted concentration of half-maximal effect; for max response: % is set by controls: 0 for no effect and ±100 for the full control effect
In short: as §1

Cc1cc2c(F)c(Oc3ncnn4cc(OCC(C)OC(=O)C(C)N)c(C)c34)ccc2[nH]1 (stereo not drawn)
inactive: max response (CRL-7250) -5.94% | outcome (HaCat [1]) | outcome (HACAT [2]) | Potency (C33A) | Potency (CAOV3) | Potency (CASKI) | Potency (Es-2) | Potency (OV90)
active: Potency (HEK293) 6.51 µM

C[C@@H](N[C@H]1CCCC[C@@H]1NC(=O)c1ccc(Cl)cc1)c1cccc2ccccc12
inactive: max response (CRL-7250) 0.829% | max response (HaCat [1]) -13% | Potency (C33A) | Potency (CASKI) | Potency (Es-2) | Potency (HeLa) | Potency (Hek293T) | Potency (OV90)
active: Potency (HEK293) 20.6 µM

CC#CC(=O)Nc1ccc2ncnc(Nc3cccc(Br)c3)c2c1
inactive: Potency (JEG-3) | Potency (OV90)
active: Potency (CRL-7250) 6.51 µM | Potency (HEK293) 3.66 µM | Potency (HaCat [1]) 0.0326 µM | Potency (C33A) 11.2 µM | Potency (CASKI) 8.91 µM | Potency (Es-2) 14.1 µM

Cc1cc2c(cc1N1C(=O)c3cccc4c(CCCO)ccc(c34)C1=O)n(C)c(=O)n2C
inactive: max response (CRL-7250) -31.8% | max response (HEK293) -71.7% | Potency (C33A) | Potency (CAOV3) | Potency (CASKI) | Potency (Es-2) | Potency (HeLa) | Potency (Hek293T) | Potency (JEG-3) | Potency (OV90)
active: Potency (NIH3T3) 1.53 µM

O=C1NC(=O)C(c2cnc3ccccn23)=C1c1cn2c3c(cc(F)cc13)CN(C(=O)N1CCCCC1)CC2
active: Potency (CRL-7250) 46.1 nM and 33.1 nM | Potency (HEK293) 0.295 µM
inactive: outcome (HaCat [1]) | outcome (HACAT [2]) | Potency (C33A) | Potency (CASKI) | Potency (Es-2) | Potency (HeLa) | Potency (Hek293T) | Potency (JEG-3) | Potency (OV90)

COc1cc(CCC2=NN=C(NC(=O)c3ccc(N4C[C@@H](C)N[C@@H](C)C4)cc3)C2)cc(OC)c1
inactive: max response (HaCat [1]) -66.4%
active: Potency (CRL-7250) 10.3 µM | Potency (HEK293) 18.4 µM | Potency (HeLa) 20 µM

C=C1C(=O)O[C@@H]2C[C@H](C)[C@@H]3CC(=O)C(C)=C3C[C@H]12
inactive: Potency (HeLa)
active: Potency (CRL-7250) 10.3 µM | Potency (HEK293) 8.2 µM | Potency (HaCat [1]) 14.6 µM | Potency (C33A) 28.2 µM

COC1CC/C=C(\C)C(=O)Nc2cc(O)cc(c2)CC(C)CC(OC)C(O)C(C)/C=C(\C)C1OC(N)=O (stereo not drawn)
inactive: Potency (Es-2) | Potency (HeLa)
active: Potency (CRL-7250) 3.17 µM | Potency (HEK293) 2.52 µM | Potency (HaCat [1]) 7.09 µM | Potency (OV90) 8.91 µM

CC(C)C[C@@H]1NC(=O)[C@@H](Cc2ccccc2)NC(=O)C(CCCCCC(=O)C2CO2)NC(=O)[C@@H]2CCCCN2C1=O (stereo partly drawn)
inactive: Potency (C33A) | Potency (CAOV3) | Potency (HeLa) | Potency (Hek293T)
active: Potency (CRL-7250) 3.55 µM | Potency (HEK293) 2.82 µM | Potency (HaCat [1]) 3.17 µM | Potency (CASKI) 0.708 µM | Potency (Es-2) 2.24 µM

Cc1nnc(C[C@@H]2C=C(c3ccc(Cl)cc3)c3ccccc3-n3c(C)nnc32)o1
inactive: max response (HaCat [1]) -1.46% | Potency (CASKI)
active: Potency (CRL-7250) 0.651 µM | Potency (HEK293) 1.16 µM | Potency (Es-2) 12.6 µM | Potency (OV90) 20 µM

COC(=O)C1=COC(O[C@@H]2O[C@H](CO[C@@H]3O[C@H](COC(=O)/C=C\c4ccc(O)cc4)[C@@H](O)[C@H](O)[C@H]3O)[C@@H](O)[C@H](O)[C@H]2O)C2C(CO)=CCC12 (stereo partly drawn)
inactive: max response (CRL-7250) -64.3% | max response (HEK293) -82.6% | max response (NIH3T3) -28.7% | Potency (C33A) | Potency (CAOV3) | Potency (OV90)

CCCCNc1ncc(C(=O)NCc2ccc(-n3ccnc3)cc2)c(NC2CCC(O)CC2)n1 (stereo not drawn)
inactive: Potency (Es-2) | Potency (Hek293T)
active: Potency (CRL-7250) 13 µM | Potency (HEK293) 7.31 µM | Potency (HaCat [1]) 23.1 µM

C#CC(=O)N(c1ccc(OC)cc1OC)C(C(=O)NCC(=O)OCC)c1cccs1 (stereo not drawn)
active: Potency (CRL-7250) 0.206 µM | Potency (HEK293) 0.259 µM | Potency (NIH3T3) 0.164 µM | Potency (C33A) 5.01 µM | Potency (CAOV3) 1.78 µM | Potency (CASKI) 22.4 µM | Potency (Es-2) 1.41 µM | Potency (JEG-3) 15.8 µM

Fc1ccc(-c2nc(C3CCNCC3)sc2-c2ccnc(NC3CC3)n2)cc1
active: Potency (HEK293) 1.64 µM | Potency (HaCat [1]) 5.17 µM
inactive: outcome (CRL-7250) | Potency (C33A) | Potency (Hek293T) | Potency (OV90)

CCOc1cc(C(C)(C)C)ccc1C1=N[C@@](C)(c2ccc(Cl)cc2)[C@@](C)(c2ccc(Cl)cc2)N1C(=O)N1CCN(CC(=O)N2CCOCC2)CC1
active: Potency (CRL-7250) 14.8 µM | Potency (HEK293) 4.17 µM | Potency (NIH3T3) 10.1 µM
inactive: Potency (C33A) | Potency (CAOV3) | Potency (CASKI) | Potency (Es-2) | Potency (Hek293T) | Potency (JEG-3) | Potency (OV90)
